Laboratory results published in the supplement of paper PMC6522484.
± gives the standard deviation of the averaged measurements.

What was measured:
DLD1 [1] = assay: cell viability (CellTiter-Glo) relative to plate median (fraction of plate median); higher = more viable cells; details: 5 µM; treatment time 24 h; reporter: 7TFP
Outline: (§1)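 On parallel plates, a Tecan F500 reader recorded either firefly luciferase or CellTiterGlo luminescence. The plates held colorectal cancer cells stably transduced with lentiviral TCF/Wnt firefly luciferase reporters (7TFP or TCF4/Wnt), seeded in 384-well format and treated 24 h later with library compounds at a final 5 µM for 24 h. Per-well signals were normalised to the plate median (webcellHTS2, additive, no log transformation), and two independent replicates were averaged.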

HCT116 = assay: as above; details: 5 µM; treatment time 24 h; reporter: TCF4/Wnt
Outline: as §1

SW480 [2] = assay: as above; details: 5 µM; treatment time 24 h; reporter: 7TFP
Outline: as §1

DLD1 [3] = assay: TCF/Wnt firefly luciferase reporter signal relative to plate median (fraction of plate median); higher = higher Wnt reporter signal; details: 5 µM; treatment time 24 h; reporter: 7TFP
Outline: as §1

SW480 [4] = assay: as above; details: 5 µM; treatment time 24 h; reporter: 7TFP
Outline: as §1

Row | Compound | cell viability (DLD1 [1]) | cell viability (HCT116) | cell viability (SW480 [2]) | TCF/Wnt firefly luciferase reporter signal (DLD1 [3]) | TCF/Wnt firefly luciferase reporter signal (SW480 [4])
1 | CCOC(=O)[N-]c1c[n+](N2CCOCC2)no1 | 1.065 ± 0.0071 | 1.01 ± 0.089 | 1.02 ± 0.035 | 0.984 ± 0.037 | 1.11 ± 0.078
2 | C[C@@H]1CC[C@@]23CCC4(C)[C@@](C=CC5[C@@]6(C)CCC(=O)C(C)(C)C6CC[C@]54C)(OC2=O)C3[C@H]1C (stereo not given in full) | 0.982 ± 0.04 | 0.991 ± 0.15 | 0.956 ± 0.018 | 0.836 ± 0.09 | 0.921 ± 0.017
3 | C[C@H]1C(=O)CC[C@@H]2[C@]1(C)CC[C@H]1[C@@]2(C)CC[C@@]2(C)[C@@H]3CC(C)(C)CC[C@]3(C)CC[C@]12C | 1.04 ± 0.014 | 0.983 ± 0.052 | 0.9995 ± 0.00071 | 0.95 ± 0.042 | 0.88 ± 0.09
4 | C=CC(N)CCC(=O)O (stereo not given) | 1.06 ± 0.021 | 0.934 ± 0.086 | 1.06 | 0.952 ± 0.21 | 1.06 ± 0.092
5 | Cc1cccc(N(C)C(=S)Oc2ccc3ccccc3c2)c1 | 1.07 ± 0.028 | 1.09 ± 0.099 | 0.987 ± 0.018 | 0.897 ± 0.07 | 0.95 ± 0.04
6 | O=c1c(-c2cc(O)c(O)c(O)c2)coc2cc(O)c(O)c(O)c12 | 1.005 ± 0.0071 | 1.1 ± 0.078 | 1.04 | 1.09 ± 0.035 | 0.93 ± 0.14
7 | CC(=O)NS(=O)(=O)c1ccc(N)cc1 | 1.07 ± 0.05 | 0.978 ± 0.088 | 1.05 ± 0.057 | 1.01 ± 0.22 | 0.854 ± 0.023
8 | O=C1NC(Cc2ccc(O)cc2)C(=O)N2CCCC12 (stereo not given) [Cyclo(tyrosylprolyl)] | 0.935 ± 0.0085 | 0.928 ± 0.023 | 0.9425 ± 0.0021 | 0.768 ± 0.15 | 0.959 ± 0.028
9 | O=C(O)Cc1ccccc1Nc1c(Cl)cccc1Cl | 0.955 ± 0.078 | 0.938 ± 0.037 | 0.96 ± 0.032 | 0.95 ± 0.05 | 0.848 ± 0.13
10 | C[C@@H]1C/C=C/C=C/C=C/C=C/[C@H](O[C@@H]2O[C@H](C)[C@@H](O)[C@H](N)[C@@H]2O)C[C@@H]2O[C@](O)(C[C@@H](O)C[C@H]3O[C@@H]3/C=C/C(=O)O1)C[C@H](O)[C@H]2C(=O)O | 1.03 ± 0.08 | 0.915 ± 0.13 | 0.987 ± 0.019 | 0.921 ± 0.033 | 0.962 ± 0.028
11 | NCCCC(=O)O [gamma-AMINOBUTYRIC ACID] | 1.02 ± 0.046 | 1.02 ± 0.11 | 1.04 ± 0.05 | 1.06 ± 0.093 | 0.89 ± 0.24
12 | COc1ccc(CN(CCN(C)C)c2ccccn2)cc1 | 1.07 ± 0.057 | 1.01 ± 0.14 | 1.08 ± 0.021 | 0.96 ± 0.071 | 1.13 ± 0.014
13 | COC(=O)c1cc(O)c(=O)c2c(O)c(O)ccc2c1 | 0.982 ± 0.096 | 0.8955 ± 0.0021 | 0.997 ± 0.033 | 0.785 ± 0.037 | 0.951 ± 0.11
14 | CN(C)[C@@H]1C(O)=C(C(N)=O)C(=O)[C@@]2(O)C(O)=C3C(=O)c4c(O)cccc4[C@@](C)(O)[C@H]3C[C@@H]12 | 0.988 ± 0.074 | 1.04 ± 0.093 | 1 ± 0.024 | 0.911 ± 0.11 | 0.839 ± 0.031
15 | COc1c(CC(=O)c2cc3c(cc2O)OC(C)(C)C(O)C3)ccc2c1C=CC(C)(C)O2 (stereo not given) | 1.02 ± 0.03 | 1.02 ± 0.035 | 0.911 ± 0.021 | 0.941 ± 0.039 | 0.929 ± 0.08
16 | CC(C)C1NC(=O)C2CCCN2C1=O (single isomer, unassigned; isomere) [Cyclo(prolylvalyl) (Isomere)] | 1 ± 0.023 | 0.992 ± 0.054 | 0.958 ± 0.06 | 0.939 ± 0.067 | 0.944 ± 0.11
17 | CCCCC(=O)O[C@]1(C(=O)CO)CC[C@H]2[C@@H]3CCC4=CC(=O)CC[C@]4(C)[C@H]3[C@@H](O)C[C@@]21C | 0.981 ± 0.084 | 1.02 ± 0.11 | 0.96 ± 0.013 | 1.02 ± 0.11 | 0.997 ± 0.061
18 | Cc1ccc(=O)n(-c2ccccc2)c1 | 0.911 ± 0.041 | 0.866 ± 0.096 | 0.945 ± 0.014 | 0.952 ± 0.17 | 1.08 ± 0.14
19 | COc1cc(OC)c2c(=O)c(-c3ccccc3)coc2c1 | 0.989 ± 0.0028 | 1.04 ± 0.12 | 1.025 ± 0.0071 | 1.09 ± 0.064 | 1.1 ± 0.05
20 | CC(=O)Nc1cccc(O)c1 | 0.933 ± 0.17 | 1.1 ± 0.028 | 1.03 ± 0.021 | 0.949 ± 0.14 | 0.939 ± 0.13
21 | COc1cccc2c1C(=O)c1c(O)c3c(c(O)c1C2=O)C[C@@](O)(C(=O)CO)C[C@@H]3O[C@H]1C[C@H](N)[C@H](O)[C@H](C)O1 | 1.04 ± 0.059 | 0.67 ± 0.22 | 1.08 ± 0.035 | 1.09 ± 0.099 | 0.682 ± 0.11
22 | CCN(CC)CCOC(=O)c1ccc(N)cc1 | 1.01 ± 0.12 | 1.05 ± 0.028 | 1.03 ± 0.021 | 1.09 ± 0.092 | 1.06 ± 0.014
23 | CC1(C)O[C@@H]2[C@@H](CO[C@@]3(COS(N)(=O)=O)OC(C)(C)O[C@@H]23)O1 | 0.925 ± 0.042 | 1.04 ± 0.014 | 1.03 ± 0.052 | 1.12 ± 0.11 | 0.845 ± 0.12
24 | Nc1ccc(C(=O)O)cc1 | 0.9785 ± 0.00071 | 0.996 ± 0.034 | 0.974 ± 0.013 | 1.03 ± 0.035 | 0.965 ± 0.12
25 | COC(=O)c1c(C)cc(OC)cc1O | 0.99 ± 0.071 | 1.03 ± 0.081 | 0.951 ± 0.05 | 0.885 ± 0.047 | 0.869 ± 0.08
26 | COc1ccc(-c2cc(=O)c3c(O)cc(O[C@@H]4O[C@H](CO[C@@H]5O[C@@H](C)[C@H](O)[C@@H](O)[C@H]5O)[C@@H](O)[C@H](O)[C@H]4O)cc3o2)cc1O | 0.999 ± 0.03 | 1.06 ± 0.12 | 0.96 ± 0.013 | 1.06 ± 0.13 | 1.04 ± 0.021
27 | NCCCCNCCCN | 0.936 ± 0.011 | 1.03 | 0.958 ± 0.05 | 1.12 ± 0.16 | 1.12 ± 0.13
28 | CC(=O)CC(=O)CCC(=O)O | 1.02 ± 0.11 | 0.996 ± 0.12 | 0.935 ± 0.033 | 0.844 ± 0.13 | 0.939 ± 0.02
29 | Cc1cc(=O)oc2cc(O)c(O)cc12 | 0.951 ± 0.035 | 0.886 ± 0.071 | 0.98 ± 0.057 | 0.711 ± 0.25 | 1.085 ± 0.0071
30 | CN(N=O)C(=O)N[C@H]1C(O)O[C@H](CO)[C@@H](O)[C@@H]1O (mixture of isomers) | 0.999 ± 0.03 | 1.03 ± 0.064 | 1.08 ± 0.021 | 0.962 ± 0.15 | 1.005 ± 0.0071
